Data on 40 compounds can be found in PubChem BioAssay (NCI).

About 83,000 compounds went through this panel and 20% of them were active in at least one assay; those are over-represented in the sample as a whole.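 The endpoint reported here, percent growth, reads 100 for growth as untreated, 0 for no net growth and -100 for all cells dead.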 Activity calls are given as the source filed them. How the source made its calls: active means growth percent below 10; inactive means the rest.

One experiment deals with SK-MEL-28 melanoma. Kind of experiment: NCI-60 one-dose screen, 48 h (100 = growth as untreated, 0 = no growth, -100 = all killed). Conditions: 10 µM unless noted.
`CC/C(=C(/c1ccc(Cl)cc1)c1ccc(OCCN2CCCC2)cc1)c1ccc(OC)cc1`: the growth was 85% (inactive).
Still for that read-out and setting: for `c1cc2[nH]ncc2cc1-c1nc2ccc3[nH]ncc3c2c2c1CCCC2` the value was -0.43% (active); for `N#Cc1nc(-c2ccccc2)oc1S(=O)(=O)N1CCOCC1`, 106% (inactive); for `O=C1Nc2ccccc2/C1=C\c1nc(-c2ccccc2)n2ccccc12`, 113% (inactive).
The same measure, in the same setting: the result for `O=C(COc1ccc(-c2nc3ccccc3[nH]2)cc1)N=Nc1c(O)[nH]c2ccc(Cl)cc12` reads 108% (inactive); that for `COc1ccc(NC(=O)c2sc3nc(C)c(C(=O)/C=C/c4cccc(OC)c4)cc3c2N)cc1`, 80.7% (inactive).
The same measure, in the same setting: the result for `COc1cnc2c(c1)C(=O)c1c-2n(CCCNCCO)c(=O)c2ccncc12` reads -13.1% (active); that for `O=C(Nc1nc2ccc(F)cc2s1)c1cccnc1Nc1ccc(Cl)cc1`, 61.9% (inactive); that for `N#CC1C=CN(CC(N)=O)c2ccc3cccnc3c21` (stereo unspecified), 104% (inactive).
For the compound `COc1ccc(-c2nc3c(c(-c4ccccc4)nn3-c3ccccc3)c(-c3ccc(N4CCN(C)CC4)cc3)c2C#N)cc1`, the growth was 97.5% (inactive).
With `O=C(Nc1ccc(NC(=O)c2cc(=O)[nH]c3ccccc23)cc1)Nc1cccc(C(F)(F)F)c1`, the growth was 63.6% (inactive).
For `O=C1C(Cl)=C(Oc2ccccc2)C(=O)c2ccccc21`, the growth is 120% (inactive).
Still for that read-out and setting: for `CC(C)OC(=O)c1ccc2[nH]c(O)c(C(=Nc3ccc(N(C)C(=O)CN4CCN(C)CC4)cc3)c3ccccc3)c2c1` the value was -54.4% (active); for `COc1cc(OC)c2sc(-c3ccc(-n4cncc4-c4ccc(OC)c(OC)c4)cc3)nc2c1`, 71.8% (inactive); for `CCN(CC)C(=S)SC(SC(=S)N(CC)CC)C(=O)c1nnn(-c2ccc([N+](=O)[O-])cc2)c1C`, 104% (inactive).
Still for that read-out and setting: the result for `COc1cccc(CNc2ncnc3c2ncn3C2OC(CO)C(O)C2O)c1O` (stereo unspecified) reads 29% (inactive); that for `O=C(NCc1ccccc1)Nc1ccccc1CNc1nc(Nc2ccc(OCCN3CCCC3)cc2)ncc1Cl`, 105% (inactive); that for `Cc1ccc(-n2c(=S)[nH]c3sc4c(c3c2=O)CCC(=O)C4)cc1`, 53% (inactive).
For the compound `CCCCCCC1(C)NCCO1` (stereo unspecified), the growth was 110% (inactive).
Still for that read-out and setting: for `Clc1ccc2c(c1)N(c1ncnc3ccc(-c4cnc5[nH]ncc5c4)cc13)CC2` the value was 44.1% (inactive).
Still for that read-out and setting: for `COC(=O)c1cc(-c2ccc(S(C)(=O)=O)cc2)[nH]c1N/N=C/c1c(Cl)cccc1Cl` the value was 28.2% (inactive); for `C=CCn1c(SCC(=O)Nc2ccc(C(=O)/C=C/c3ccc(Cl)cc3)cc2)nnc1-c1cc(-c2ccc(S(N)(=O)=O)cc2)nc2ccccc12`, 92.1% (inactive); for `Cc1cc2c(O)c(-c3cc(Cl)ccc3Cl)c3sc(=O)oc3c2cc1C`, 81% (inactive).
For `CC(=O)N(N=Nc1ccccc1)c1cccc2ccccc12`, the growth is 100% (inactive).
The same measure, in the same setting: for `Cc1ccc(-c2nc3nc(-c4ccc(F)cc4)nc(N4CCNCC4)c3o2)cc1` the value was 114% (inactive); for `O=c1oc2ccc([N+](=O)[O-])cc2cc1Br`, 107% (inactive); for `COc1ccc2nc(NC(=O)CSc3nnc4n3S(=O)(=O)c3ccccc3N4C)sc2c1`, 117% (inactive).
The same measure, in the same setting: the result for `Cc1ccc(-c2nn(-c3ccccc3)cc2C=C2C(=O)ON=C2C(C)C)cc1` reads 88.7% (inactive); that for `Cc1cccc(N2CCN(CC(O)COc3ccc(Cl)cc3)CC2)c1` (stereo unspecified), 117% (inactive); that for `Cc1nc2c(=O)[nH]c(SCC(=O)Nc3cccc(F)c3)nc2[nH]c1=O`, 107% (inactive).
Same read-out and setting: for `CN1CCN(c2ccc(NC(=O)c3cncnc3Nc3ccc(OCc4ccccn4)c(Cl)c3)cc2)CC1` the value was -86% (active).

The subject of a further experiment is SK-MEL-2 melanoma. The description is as above. The following applies: 10 µM unless noted.
In the case of `CC/C(=C(/c1ccc(Cl)cc1)c1ccc(OCCN2CCCC2)cc1)c1ccc(OC)cc1`, the growth was 105% (inactive).
Take `c1cc2[nH]ncc2cc1-c1nc2ccc3[nH]ncc3c2c2c1CCCC2`: the growth is -48.7% (active).
Still for that read-out and setting: for `O=C(/C=C/c1ccc(Cl)cc1)c1cccc(Nc2nc(Nc3ccccc3)nc(Nc3ccccc3)n2)c1` the value was 45.7% (inactive).
The same measure, in the same setting: the result for `N#Cc1nc(-c2ccccc2)oc1S(=O)(=O)N1CCOCC1` reads 90.2% (inactive).
On the same count and under the same terms, the result for `O=C1Nc2ccccc2/C1=C\c1nc(-c2ccccc2)n2ccccc12` reads 94.2% (inactive); that for `O=C(COc1ccc(-c2nc3ccccc3[nH]2)cc1)N=Nc1c(O)[nH]c2ccc(Cl)cc12`, 107% (inactive).
As to `COc1ccc(NC(=O)c2sc3nc(C)c(C(=O)/C=C/c4cccc(OC)c4)cc3c2N)cc1`, the growth is 42.9% (inactive).
On the same count and under the same terms, the result for `COc1cnc2c(c1)C(=O)c1c-2n(CCCNCCO)c(=O)c2ccncc12` reads -2.38% (active).
Regarding `O=C(Nc1nc2ccc(F)cc2s1)c1cccnc1Nc1ccc(Cl)cc1`, the growth was 54.4% (inactive).
The same measure, in the same setting: the result for `N#CC1C=CN(CC(N)=O)c2ccc3cccnc3c21` (stereo unspecified) reads 116% (inactive); that for `COc1ccc(-c2nc3c(c(-c4ccccc4)nn3-c3ccccc3)c(-c3ccc(N4CCN(C)CC4)cc3)c2C#N)cc1`, 106% (inactive); that for `Cn1c(=O)c2[nH]c(N/N=C/c3ccccc3Br)nc2n(C)c1=O`, 120% (inactive).
On the same count and under the same terms, for `O=C(Nc1ccc(NC(=O)c2cc(=O)[nH]c3ccccc23)cc1)Nc1cccc(C(F)(F)F)c1` the value was 92.5% (inactive); for `O=C1C(Cl)=C(Oc2ccccc2)C(=O)c2ccccc21`, 73.4% (inactive).
On to `CC(C)OC(=O)c1ccc2[nH]c(O)c(C(=Nc3ccc(N(C)C(=O)CN4CCN(C)CC4)cc3)c3ccccc3)c2c1`, for which the growth was -73.6% (active).
On the same count and under the same terms, for `O=C1C(Cl)=C(Nc2ccc(O)cc2)C(=O)N1Cc1ccc(Cl)cc1` the value was 66.2% (inactive).
Regarding `COc1cc(OC)c2sc(-c3ccc(-n4cncc4-c4ccc(OC)c(OC)c4)cc3)nc2c1`, the growth was 33.5% (inactive).
As to `CCN(CC)C(=S)SC(SC(=S)N(CC)CC)C(=O)c1nnn(-c2ccc([N+](=O)[O-])cc2)c1C`, the growth was 91.6% (inactive).
Same read-out and setting: the result for `COc1cccc(CNc2ncnc3c2ncn3C2OC(CO)C(O)C2O)c1O` (stereo unspecified) reads -6.73% (active); that for `CC(C)c1ccc(COCc2cc(CN3CCCC3)c(O)c3ncccc23)cc1`, -23.9% (active).
On the same count and under the same terms, the result for `O=C(NCc1ccccc1)Nc1ccccc1CNc1nc(Nc2ccc(OCCN3CCCC3)cc2)ncc1Cl` reads 108% (inactive); that for `Cc1ccc(-n2c(=S)[nH]c3sc4c(c3c2=O)CCC(=O)C4)cc1`, 39.6% (inactive); that for `Oc1c(Cl)cc(Cl)cc1/C=N/Nc1nnc(N/N=C/c2cc(Cl)cc(Cl)c2O)c2ccccc12`, 51.2% (inactive).
Same read-out and setting: the result for `CCCCCCC1(C)NCCO1` (stereo unspecified) reads 109% (inactive).
Take `Clc1ccc2c(c1)N(c1ncnc3ccc(-c4cnc5[nH]ncc5c4)cc13)CC2`: the growth is 48.3% (inactive).
Same read-out and setting: for `COC(=O)c1cc(-c2ccc(S(C)(=O)=O)cc2)[nH]c1N/N=C/c1c(Cl)cccc1Cl` the value was -18.8% (active); for `C=CCn1c(SCC(=O)Nc2ccc(C(=O)/C=C/c3ccc(Cl)cc3)cc2)nnc1-c1cc(-c2ccc(S(N)(=O)=O)cc2)nc2ccccc12`, 103% (inactive); for `Cc1cc2c(O)c(-c3cc(Cl)ccc3Cl)c3sc(=O)oc3c2cc1C`, 74% (inactive).
Still for that read-out and setting: the result for `CC(=O)N(N=Nc1ccccc1)c1cccc2ccccc12` reads 20.1% (inactive); that for `Cc1ccc(-c2nc3nc(-c4ccc(F)cc4)nc(N4CCNCC4)c3o2)cc1`, 102% (inactive).
As to `O=c1oc2ccc([N+](=O)[O-])cc2cc1Br`, the growth was 106% (inactive).
On the same count and under the same terms, the result for `COc1ccc2nc(NC(=O)CSc3nnc4n3S(=O)(=O)c3ccccc3N4C)sc2c1` reads 50.6% (inactive).
Same read-out and setting: for `Cc1ccc(-c2nn(-c3ccccc3)cc2C=C2C(=O)ON=C2C(C)C)cc1` the value was 84.5% (inactive).
As for `Cc1cccc(N2CCN(CC(O)COc3ccc(Cl)cc3)CC2)c1` (stereo unspecified), the growth is 89.5% (inactive).
Still for that read-out and setting: the result for `Cc1nc2c(=O)[nH]c(SCC(=O)Nc3cccc(F)c3)nc2[nH]c1=O` reads 103% (inactive); that for `CN(C)c1ccc(/C=C/C(=O)c2ccc(-n3cc(CN4CCN(c5cc6c(cc5F)c(=O)c(C(=O)O)cn6C5CC5)CC4)nn3)cc2)cc1`, 89% (inactive); that for `COc1cc2c(c(OC)c1OC)-c1ccc(OC)c(=O)cc1[C@@H](NC(=O)CCl)CC2`, 41.1% (inactive).
Same read-out and setting: for `O=C(Nc1cccnc1Nc1ccc(F)cc1)c1cn(Cc2cccc(Oc3ccccc3)c2)nn1` the value was 73.9% (inactive); for `COc1ccc(-c2ccc3cnc4sc(-c5ccc(OC)cc5)nc4c3n2)cc1`, 96.2% (inactive); for `CN1CCN(c2ccc(NC(=O)c3cncnc3Nc3ccc(OCc4ccccn4)c(Cl)c3)cc2)CC1`, 21.6% (inactive).
